High-throughput results as filed in PubChem BioAssay.
Sm TGR block: S. mansoni TGR enzyme inhibition; hit rate 3% among 360,000; purified TGR, DTNB reduction, TNB absorbance 405 nm; Q962Y6; Potency, µM (doses to about 114 µM), hits mostly inhibitors; further: nearly all actives have a fitted effect of over 60% in size
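Kinetic colorimetric format: TGR-catalysed, NADPH-driven DTNB reduction monitored via TNB absorbance. Enzyme dispensed at 20 nM; compound exposure 15 min at room temperature before reaction start.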
LmPK inh: inhibitors of Leishmania mexicana pyruvate kinase; hit rate 0.37% among 290,000; purified LmPK, Kinase-Glo ATP luminescence, 1 h; AID 1721; Potency, µM (top dose mostly 57.5 µM), most hits filed as inhibitors
Target sequence (Q27686 whole entry, looked up): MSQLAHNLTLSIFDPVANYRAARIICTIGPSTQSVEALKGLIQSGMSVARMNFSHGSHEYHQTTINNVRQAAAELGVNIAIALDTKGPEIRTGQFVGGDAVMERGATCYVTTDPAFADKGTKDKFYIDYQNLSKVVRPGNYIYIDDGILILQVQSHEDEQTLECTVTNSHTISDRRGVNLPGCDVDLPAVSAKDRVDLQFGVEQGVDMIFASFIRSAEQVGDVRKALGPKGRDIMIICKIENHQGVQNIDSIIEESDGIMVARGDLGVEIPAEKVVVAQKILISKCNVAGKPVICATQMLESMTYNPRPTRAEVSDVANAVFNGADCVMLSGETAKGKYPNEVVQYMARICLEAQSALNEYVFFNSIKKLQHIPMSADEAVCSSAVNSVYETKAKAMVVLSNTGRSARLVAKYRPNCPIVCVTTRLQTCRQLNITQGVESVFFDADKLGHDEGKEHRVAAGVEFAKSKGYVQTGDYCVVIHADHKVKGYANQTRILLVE
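0.1 nM LmPK, 0.5 mM PEP, 0.1 mM ADP; 50 mM imidazole pH 7.2, 7 mM MgCl2, 50 mM KCl; 1 h RT. Kinase-Glo luminescence readout, normalized to no-enzyme (full inhibition) and uninhibited wells.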
Cycloheximide cs: counter-screen hit for Shiga toxin inhibitors, cycloheximide; max response, %; hit rate 12% among 300,000; cell reporter, cycloheximide protein synthesis inhibition counterscreen; AID 2314; in the data active means max response mostly above about 13%, no sharp cut-off; inactive means mostly below about 14%; further: read at 38.3 µM for the half of the compounds with a filed dose
TbPYK inhibitor: T. brucei pyruvate kinase inhibition. Q57TT1. TbPYK enzyme, Kinase-Glo Plus ATP luminescence, 45 min. Potency, µM (titrated, usually from 76.8 µM), hits mostly inhibitors. hit rate 0.12% among 410,000; further: nearly all actives have a fitted effect of over 50% in size
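Screened from lowest to highest concentration, compounds were pinned into TbPYK/substrate mixtures, and ADP (130 uM final) was added. Plates sat at room temperature for 45 min prior to Kinase-Glo Plus detection by luminescence.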
FBPA Giardia inh: Giardia lamblia aldolase inhibition; Potency, µM (top dose mostly 59.6 µM), actives largely listed as inhibitors; A8B2U2; AID 2451; hit rate 0.71% among 290,000; purified Giardia FBPA; further: nearly all actives have a fitted effect of over 55% in size
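40 nM FBPA preincubated 10 min at RT with compound (up to 57.5 uM final), then substrate plus GAPDH/TPI/NAD/arsenate coupling and diaphorase/resazurin added. Fluorescence read after 20 min at RT, 525/598 nm.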
Shiga toxin inh: inhibitors of Shiga toxin in Vero cells. AID 2315. Vero cells, Shiga toxin protein synthesis inhibition reporter. inhibition, % at 38.7 µM. hit rate 9.2% among 290,000; in the data active means inhibition mostly above about 28%, no sharp cut-off; inactive means mostly below about 43%
Numbers stand for hits; n = inactive; u = inconclusive; x = not tested or not shown; [ ] = remark or other dose. This is one part of a sample in which hits are shown more often than they occur. Unless noted, the call rests on the fitted dose curve; in most records, active means well fitted curve in the direction sought with a large enough effect; inconclusive means small, poorly fitted or top-dose-only effect, or another doubt; inactive means no such curve, though single readings can be large; an effect the other way counts as inactive or inconclusive.

SMILES	Sm TGR block	LmPK inh	Cycloheximide cs	TbPYK inhibitor	FBPA Giardia inh	Shiga toxin inh
CCOC(=O)N1CCC(NC(=O)c2oc3c(F)cccc3c2C)CC1	n	n	65	n	n	62
C=CCn1c(SCC(=O)NCCCC)nc2scc(-c3ccco3)c2c1=O	14µM	n	n	n	n	n
COc1ccccc1CCNC(=O)c1ccc2nc[nH]c2c1	n	n	n	n	x	n
COc1ccc(/C=N/OCc2ccc(Br)cc2)c(OC)c1	n	n	30	n	n	31
CC(NC(=O)c1ccccc1)C(=O)N/N=C/c1cccc([N+](=O)[O-])c1 (configuration not stated)	n	n	17.4	n	n	n
CCN1CCSc2ccc(C(=O)NC(C)c3ccccc3)cc21 (configuration not stated)	n	x	x	n	x	x
CC(=O)Nc1c(O)nc(SCC(=O)Nc2cccc(C)c2)[nH]c1=O	n	n	n	n	n	n
COc1ccc(-c2cc(OC(=O)c3ccc(Cl)cc3)c3c(C)oc(C)c3c(=O)c2)cc1	40µM	x	x	n	x	x
COC(=O)c1cc[n+](CC(=O)c2ccccc2)cc1	n	n	26	n	n	n
O=C(/C=C/c1ccc(O)c(O)c1)OC(Cc1ccc(O)c(O)c1)C(=O)O (configuration not stated)	35µM	n	n	u	u	n
COc1ccccc1NC(=O)C1CCC(CNS(=O)(=O)c2ccc3c(c2)CC(C)N3C(C)=O)CC1 (configuration not stated)	n	x	x	n	x	x
COc1cc(C(=O)CCN2CCC(c3ccccc3)C2)cc(OC)c1OC (configuration not stated)	0.28µM	n	n	n	n	n
O=C(Nc1ccc2c(c1)OCO2)c1ccc(Br)c(S(=O)(=O)N2CCCC2)c1	n	n	28.4	n	n	60.7
COc1ccc(NC(=O)C2CCN(Cc3cnn(-c4ccccc4)c3-n3cccc3)CC2)cc1OC	n	n	34	n	u	49
O=c1ncn2nc(Sc3ccc(F)cc3F)ccc2c1-c1c(Cl)cccc1Cl	x	x	x	n	x	x
O=C(Nc1ccc2c(c1)OCCO2)C1CCC1	n	n	n	n	n	n
COC(=O)c1ccc(COC(=O)CCS(=O)(=O)c2ccc(C)cc2)cc1	n	n	n	n	n	n
Cc1cc(C([O-])=C(C(=S)Nc2ccc(F)cc2)[n+]2ccccc2)c(C)n1-c1ccc(F)cc1	x	x	x	n	x	x
CCOCCn1ccc2c(OCC(=O)Nc3cc(C(F)(F)F)ccc3Cl)cccc2c1=O	n	x	x	n	x	x
Cn1ccc(C(=O)OCC(=O)Nc2ccccc2)n1	n	n	n	n	n	n
O=C(O)CCc1ccc(-c2ccccc2)n1CC(=O)Nc1cccc(C(F)(F)F)c1	n	n	n	n	n	n
O=C(CNC(=O)c1cccs1)N/N=C/c1c(F)cccc1Cl	n	n	16	n	x	37
CCOC(=O)C(CC)Sc1nnc2[nH]c(=O)cc(C)n12 (configuration not stated)	n	x	x	n	x	x
CCOc1ccc(Br)cc1CNc1ccc2c(c1)OCCO2	n	n	23.4	n	n	n
CCOC(=O)c1[nH]c2ccc(OC)cc2c1C	n	n	29	n	n	73
SMILES	Sm TGR block	LmPK inh	Cycloheximide cs	TbPYK inhibitor	FBPA Giardia inh	Shiga toxin inh
Cc1c(C(=O)NC(=S)NCC(C)C)oc2ccccc12	n	n	17.4	n	n	n
O=C(O)c1ccc(NC2CC(=O)N(Cc3ccccc3)C2=O)cc1 (configuration not stated)	28µM	n	n	n	n	n
COc1ccc(/C=C(\CC(=O)O)c2nc3ccccc3o2)cc1	n	n	38.8	n	n	107.5
COc1ccc(OC)c(NC(=O)CSc2ccc(-c3ccco3)nn2)c1	3.55µM	n	n	u	x	n
COc1cc(O)ccc1C(=O)CCc1ccc(O)cc1	n	n	12	n	n	n
COc1cc(NC(=O)C/C(C)=N/NC(=O)c2cccc(O)c2)c(OC)cc1Cl	n	n	29.9	n	n	128.7
O=C(O)C1=C[C@@H](c2ccc(C(F)(F)F)cc2)C[C@@H](OCc2ccc(CO)cc2)O1	39.8µM	n	n	n	n	n
CCCCOc1cccc(-c2cc(C(=O)NNC(=S)NCC)c3ccccc3n2)c1	n	n	28	n	n	n
Cc1ccc(NC(=O)CCn2c(=O)oc3ccccc32)c(C)c1	n	n	n	n	n	n
Cc1ccc(C(=O)OCC(=O)NC2CCCC2)cc1C	n	n	22	n	n	54
CC1CCN(c2ccc(NC(=O)c3cccnc3Cl)cc2)CC1	n	n	n	n	n	n
COC(=O)c1sc2cccc(F)c2c1S(=O)(=O)N1CCN(c2ccccc2OC)CC1	n	x	x	u	x	x
Cc1ccccc1CCNCc1c(C(=O)O)c(C)n(Cc2c(F)cccc2Cl)c1C	n	x	x	n	x	x
